In PubChem BioAssay one finds z-score and composite z-score data, which are given here for eight compounds.

The source made the active and inactive calls. Unless noted, the rule behind the calls is not given here.

The nature of assay [1]: compound effects on lung adenocarcinoma cell viability – A549, calcein-AM fluorescence, 48 h, basal, profiling panel (AID 1162). Note: test concentration not given here. Conditions: higher = more signal.
A short description of assay [2]: compound effects on differentiated 3T3-L1 adipocyte viability – cell-based, 3T3-L1 adipocytes, calcein-AM fluorescence, 48 h, basal, profiling panel (AID 1163). Note: test concentration not given here. Conditions: 3T3-L1 adipocytes viability, higher = more signal.
Assay [3] in a line: compound effects on hepatocellular carcinoma cell viability – HepG2, calcein-AM fluorescence, 48 h, basal, profiling panel (AID 1164). Note: test concentration not given here. Conditions: higher = more signal.
The nature of assay [4]: compound effects on multiple myeloma cell viability – MM1S, calcein-AM fluorescence, 48 h, basal, profiling panel (AID 1165). Note: test concentration not given here. Conditions: higher = more signal.
The nature of assay [5]: calcein-AM signal in unstimulated myeloma cells – cell-based, calcein-AM fluorescence, 48 h, PK04 Diversity Set, profiling panel (AID 1166).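 Note: cells grown under basal conditions without added stimulus; test concentration not given here.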 To be noted: RPMI8226 myeloma viability, higher = more signal.
Assay [6] in a line: JC-1 mitochondrial signal, unstimulated HepG2 cells – cell-based, JC-1 fluorescence, 24 h, 100 nL compound, profiling panel (AID 1167). Note: test concentration not given here. Conditions: HepG2 mitochondrial potential, higher = more signal.
The nature of assay [7]: JC-1 mitochondrial signal, unstimulated adipocytes – cell-based, JC-1 fluorescence, 3T3-L1 adipocytes, 24 h, 100 nL compound, profiling panel (AID 1168). Note: test concentration not given here. To be noted: JC-1 mitochondrial fluorescence, higher = more signal, called active from +8 up or from −8 down.
Assay [8] can be described thus: JC-1 mitochondrial signal, unstimulated myeloma cells – cell-based, JC-1 fluorescence, RPMI8226, 24 h, 100 nL compound, profiling panel (AID 1169). Note: test concentration not given here. Conditions: JC-1 mitochondrial potential fluorescence, higher = more signal.
The nature of assay [9]: JC-1 mitochondrial signal, unstimulated MM1S myeloma – cell-based, JC-1 fluorescence, 24 h, 100 nL compound, profiling panel (AID 1170). Note: test concentration not given here. Conditions: MM1S mitochondrial potential, higher = more signal.
A short description of assay [10]: resazurin metabolic signal in A549 cells – cell-based, resazurin fluorescence, 24 h, PK04 Diversity Set, profiling panel (AID 1171). Note: test concentration not given here. Conditions: A549 viability, higher = more signal, called active from +8 up or from −8 down. In general terms: Resazurin is reduced to fluorescent resorufin, in cell work by metabolically active cells.
A short description of assay [11]: resazurin metabolic signal in HepG2 cells – cell-based, resazurin fluorescence, 24 h, PK04 Diversity Set, profiling panel (AID 1172). Note: test concentration not given here. To be noted: HepG2 viability, higher = more signal.
Assay [12] can be described thus: budding yeast growth changes without added modifier – OD600, strain BY4716, 24 h, basal condition, primary screen (AID 1173). Conditions: S. cerevisiae BY4716 growth, OD600, 24 h; higher = more signal, called active from +8 up or from −8 down.
Assay [13] can be described thus: viability profiling in MM1S myeloma cells – cell-based, resazurin fluorescence, basal, 24 h, PK04 Diversity Set, profiling panel (AID 1174). Note: test concentration not given here. Conditions: higher = more signal, called active from +8 up or from −8 down.
In assay [14] the target is Dihydroorotate dehydrogenase (quinone), mitochondrial (Plasmodium falciparum (isolate 3D7)) (UniProt Q08210). The assay can be described thus: inhibition of P. falciparum DHODH – biochemical, C-terminal His tag, absorbance 600 nm, primary screen (AID 1175).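 Note: recombinant parasite enzyme with a five histidine tag at its C terminus; test concentration not given here.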 Conditions: PfDHODH enzyme, DCIP absorbance 600 nm; higher = more signal, called active from +8 up or from −8 down.
Chain of Dihydroorotate dehydrogenase (quinone), mitochondrial (Plasmodium falciparum (isolate 3D7)) (Q08210 whole entry, looked up): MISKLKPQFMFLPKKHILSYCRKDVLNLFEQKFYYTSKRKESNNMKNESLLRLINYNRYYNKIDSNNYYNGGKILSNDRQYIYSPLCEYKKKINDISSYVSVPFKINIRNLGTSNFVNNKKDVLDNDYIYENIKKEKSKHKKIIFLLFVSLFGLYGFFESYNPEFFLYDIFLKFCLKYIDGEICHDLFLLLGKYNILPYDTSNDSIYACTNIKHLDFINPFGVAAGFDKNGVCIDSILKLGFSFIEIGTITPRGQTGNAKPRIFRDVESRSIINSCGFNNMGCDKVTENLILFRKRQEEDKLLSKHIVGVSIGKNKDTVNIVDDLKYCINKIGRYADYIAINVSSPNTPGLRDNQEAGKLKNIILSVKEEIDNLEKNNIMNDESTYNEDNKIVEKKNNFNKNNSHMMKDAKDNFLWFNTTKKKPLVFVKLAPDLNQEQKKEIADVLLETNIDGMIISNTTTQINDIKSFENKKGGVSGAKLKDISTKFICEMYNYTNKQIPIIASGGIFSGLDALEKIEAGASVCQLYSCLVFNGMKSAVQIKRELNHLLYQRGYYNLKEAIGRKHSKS

A short description of assay [15]: inhibition of PAO1 biofilm formation – strain PAO1, LB-PBS medium, absorbance 600 nm, primary screen (AID 1176). Note: test concentration not given here. To be noted: P. aeruginosa PAO1 growth/biofilm, A600, 12 h; higher = more signal.
Assay [16] is described as follows: growth modulation of vineyard yeast isolate – strain RM11-1a, OD600, basal, 24 h, primary screen (AID 1177).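 Note: cultures grown under basal conditions with no added stressor; test concentration not given here.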 To be noted: S. cerevisiae RM11-1a growth, OD600, 24 h; higher = more signal, called active from +8 up or from −8 down.
Assay [17] in a line: growth of efflux-deficient E. coli DRC39 – strain DRC39, OD650, 24 h, E. coli filamentation inducers, primary screen (AID 1178).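 Note: growth measured as culture turbidity by optical density at 650 nm; test concentration not given here.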 Conditions: E. coli DRC39 acrAB, higher = more signal, called active from +8 up or from −8 down.
Assay [18] is described as follows: growth of efflux-deficient E. coli DRC39 – strain DRC39, OD650, 48 h, E. coli filamentation inducers, primary screen (AID 1179).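 Note: screen aims at cell division blockers that make cells filament.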 Conditions: E. coli DRC39 delta-acrAB growth, higher = more signal, called active from +8 up or from −8 down.
Assay [19] is described as follows: viability profiling in RPMI8226 myeloma cells – cell-based, resazurin fluorescence, basal, 24 h, PK04 Diversity Set, profiling panel (AID 1180).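 Note: RPMI8826 multiple myeloma cell line at 5000 cells per well; test concentration not given here.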 To be noted: higher = more signal.
The target in assay [20] is E3 ubiquitin-protein ligase XIAP (Homo sapiens) (UniProt P98170). Briefly: small molecules binding XIAP protein – biophysical, small-molecule microarray, fluorescence 635 nm, primary screen (AID 1181).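 Note: score merges 667 nm emission and signal to noise over triplicate slides.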 Conditions: higher = more signal.
Chain of E3 ubiquitin-protein ligase XIAP (Homo sapiens) (P98170 whole entry, looked up): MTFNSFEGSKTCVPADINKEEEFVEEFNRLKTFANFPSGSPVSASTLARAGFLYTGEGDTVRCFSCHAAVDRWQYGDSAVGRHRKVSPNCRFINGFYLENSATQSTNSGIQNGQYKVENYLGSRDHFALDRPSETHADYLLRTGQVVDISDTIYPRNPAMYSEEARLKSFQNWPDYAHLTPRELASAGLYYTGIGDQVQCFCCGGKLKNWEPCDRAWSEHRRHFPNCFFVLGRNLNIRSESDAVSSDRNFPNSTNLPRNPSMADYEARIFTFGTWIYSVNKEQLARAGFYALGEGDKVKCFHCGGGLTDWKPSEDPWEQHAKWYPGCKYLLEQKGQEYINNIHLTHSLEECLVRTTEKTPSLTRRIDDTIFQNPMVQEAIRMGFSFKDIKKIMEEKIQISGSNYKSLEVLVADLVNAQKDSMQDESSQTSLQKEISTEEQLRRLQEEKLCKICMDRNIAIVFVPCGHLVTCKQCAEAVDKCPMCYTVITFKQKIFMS

On to `COc1ccc(CCNC(=O)[C@@H]2c3ccccc3C(=O)N(Cc3ccc(OC(F)(F)F)cc3)[C@H]2c2ccc(CO)cc2)cc1`, for which the z-score in [1] is 0.843; in [2], 0.614; in assay [3] it was -1.01; in assay [4], -2.39; in [5], -1.99; in assay [6], 1.14. Besides, the z-score in [7] was -0.0731 (inactive); in assay [8], 0.118; in assay [9], -0.23; in assay [10], 0.619 (inactive); in assay [11], 0.697; in assay [12], -0.484 (inactive). In addition, the z-score in assay [13] was -0.0601 (inactive); in assay [15], 1.52 (inactive); in assay [16] it was -0.419 (inactive); in assay [17], -0.344 (inactive); in assay [18], -1.06 (inactive); in [19], 0.53. Further, the composite z-score was 0.274 (inactive) in assay [14] and -0.228 in assay [20].
With `CC(C)c1ccc(NN2C(C(O)c3c(F)cccc3Cl)C=CC3C(=O)N(c4ccccc4)C(=O)C32)cc1` (stereo not given), the z-score was -0.755 in [1]; 0.205 in assay [2]; -0.314 in [3]; -0.414 in assay [4]; -1.32 in [5]; -2.03 in assay [6]. In addition, the z-score is -2.25 (inactive) in assay [7]; -0.738 in [8]; 0.584 in assay [9]; -1.71 (inactive) in assay [10]; -1.59 in [11]; -0.134 (inactive) in [12]. Moreover, the z-score in assay [13] was -1.35 (inactive); in assay [15], 0.807 (inactive); in assay [16], 1.5 (inactive); in assay [17], -0.576 (inactive); in [18] it was -0.895 (inactive); in [19] it was -1.42. Further, the composite z-score is 1.36 (inactive) in assay [14] and -0.132 in [20].
For `CCCCC(CC)C(O)C1C=CC2C(=O)N(c3ccccc3)C(=O)C2N1Nc1ccccc1` (stereo not given), the z-score in assay [1] was -0.5; in assay [2], 0.0749; in assay [3], -0.315; in assay [4] it was -0.137; in assay [5], -0.841; in assay [6], -2.35. Moreover, the z-score was 0.633 (inactive) in assay [7]; -0.48 in [8]; 0.00945 in [9]; -0.885 (inactive) in assay [10]; -1.3 in assay [11]; -1.14 (inactive) in assay [12]. Also, the z-score in assay [13] is -1.51 (inactive); in [15], 0.462 (inactive); in assay [16], -0.347 (inactive); in [17] it was -0.556 (inactive); in [18], -0.945 (inactive); in [19], -1.42. Moreover, the composite z-score in assay [14] is -0.524 (inactive); in assay [20] it was 0.387.
For `COCCOC(=O)N1C(=O)[C@@]2(c3ccccc31)[C@H](c1ccc(O)cc1)N1[C@H](c3ccccc3)[C@H](c3ccccc3)OC(=O)[C@H]1[C@@H]2C(=O)N1CCc2cc(OC)c(OC)cc2C1`, the z-score in assay [1] was 0.823; in [2], 0.748; in assay [3] it was 2.31; in assay [4], 0.448; in [5], -0.368; in assay [6] it was 0.893. Further, the z-score is 2.9 (inactive) in [7]; 0.228 in assay [8]; 0.296 in assay [9]; -0.275 (inactive) in assay [10]; 0.129 in assay [11]; 0.0332 (inactive) in assay [12]. Also, the z-score is 0.612 (inactive) in assay [13]; 0.759 (inactive) in [15]; -0.33 (inactive) in assay [16]; 0.919 (inactive) in assay [17]; 1.3 (inactive) in assay [18]; 0.471 in [19]. In addition, the composite z-score was -0.888 (inactive) in [14] and -0.0841 in assay [20].
For `O=C1O[C@@H](c2ccccc2)[C@@H](c2ccccc2)N2[C@@H](c3ccc(O)cc3)[C@]3(C(=O)Nc4ccc(C#CC5=CCCCC5)cc43)[C@@H](C(=O)O)[C@H]12`, the z-score in assay [1] was 1.09; in assay [2], 0.369; in assay [3], 1.2; in [4], -0.294; in assay [5], -0.412; in assay [6], -0.956. The z-score in assay [7] was 0.619 (inactive); in assay [8] it was -0.177; in [9], 1.04; in assay [10], 1.86 (inactive); in assay [11] it was 1.46; in assay [12] it was -4.6 (inactive). The z-score in assay [13] was 1.23 (inactive); in [15], 2.85 (inactive); in assay [16] it was -2.61 (inactive); in [17], 0.661 (inactive); in assay [18], 1.32 (inactive); in assay [19], 1.02. Further, the composite z-score is -2.56 (inactive) in assay [14] and 0.332 in assay [20].
Regarding `C=C[C@H](COC(C)=O)N(Cc1ccc(OC(C)=O)c(OC)c1)S(=O)(=O)c1ccc(Br)cc1`, the z-score was 1.18 in assay [1]; 0.139 in [2]; 0.285 in [3]; 0.594 in assay [4]; 0.394 in assay [5]; 0.43 in [6]. Further, the z-score was 1.19 (inactive) in [7]; 0.825 in assay [8]; -0.886 in [9]; 0.353 (inactive) in assay [10]; 0.203 in [11]; -0.533 (inactive) in assay [12]. Moreover, the z-score is 0.427 (inactive) in [13]; -0.152 (inactive) in [15]; 0.318 (inactive) in [16]; 1.65 (inactive) in [17]; 2.5 (inactive) in [18]; 0.798 in assay [19]. For the same compound, the composite z-score is -1.24 (inactive) in assay [14] and -0.162 in assay [20].
With `C=CC[C@@]1(C(=O)NCC(O)CO)N=C(c2ccc(OCCCO)cc2)O[C@@H]1c1ccccc1N=[N+]=[N-]` (stereo not given in full), the z-score in [1] is -0.112; in [2], 1.37; in assay [3], -0.805; in assay [4] it was -0.494; in assay [5] it was -1.14; in assay [6], 0.582. Moreover, the z-score was -0.343 (inactive) in assay [7]; -0.164 in [8]; -1.17 in [9]; 0.695 (inactive) in assay [10]; 0.896 in [11]; -0.965 (inactive) in [12]. Besides, the z-score in assay [13] is -0.12 (inactive); in assay [15], -0.0709 (inactive); in [16], 0.0157 (inactive); in assay [17], 1.69 (inactive); in assay [18], 1.29 (inactive); in [19] it was -0.274. Besides, the composite z-score is -0.269 (inactive) in assay [14] and 0.0049 in [20].
As to `COC(=O)[C@@]1(Cc2ccc(OC)cc2)[C@H]2c3cc(C(=O)N4CCCC4)n(Cc4ccccn4)c3C[C@H]2CN1C(=O)c1ccccc1`, the z-score in assay [1] was -0.87; in assay [2] it was 0.588; in assay [3], -0.379; in assay [4], -1.9; in assay [5], -0.676; in [6], 1.85. Also, the z-score in assay [7] was -0.85 (inactive); in [8], 0.556; in [9] it was 0.208; in assay [10] it was -0.823 (inactive); in assay [11] it was -1.73; in assay [12], 2.39 (inactive). Besides, the z-score in assay [13] is -1.07 (inactive); in assay [15] it was 0.743 (inactive); in assay [16], 1.13 (inactive); in [17] it was -0.564 (inactive); in [18] it was 0.147 (inactive); in [19] it was -2.2. The composite z-score in assay [14] was 0.81 (inactive); in assay [20], 0.0379.
